According to the supplement of paper PMC10849652:
Targets with a hit are over-represented here; the source holds about 7,900 in all. About 0.6% of all pairs of compound and target were hits.

Tests used:
Test in all cases: log2 fold change, soluble protein after heating vs DMSO (PISA); higher = thermal stabilisation; K562 cells, 10 uM, 30 min; active = over 0.2 and 3.5 SD of the protein, either way, in both replicates (recomputed)
IRAK-1-4 Inhibitor I = compound: C1COCCN1CCN2C3=CC=CC=C3N=C2NC(=O)C4=CC(=CC=C4)[N+](=O)[O-] [IRAK-1-4 Inhibitor I]
Procedure, shortened: (§1)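 K562 cells at 2×10^6 cells/mL were treated for 30 min with 10 μM compound, and aliquots were heated for 3 min over 48°C-58°C before pooling. Extraction used PBS with 0.5% NP-40 at 4°C, and soluble protein was the supernatant after 21,000xg for 90 min, measured by TMTpro 16plex LC-MS/MS with channel sums equalised. Thermal stability values, relative to control samples and from duplicates, are log2 fold changes.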

ibrutinib = compound: C=CC(=O)N1CCC[C@@H](n2nc(-c3ccc(Oc4ccccc4)cc3)c3c(N)ncnc32)C1 [ibrutinib]
Procedure, shortened: as §1

[1] = compound: CC(=O)c1cnc2ccc(-c3cc(Cl)c(O)c(Cl)c3)nc2c1N[C@H]1CC[C@H](CN(C)C)CC1
Procedure, shortened: as §1

ralimetinib = compound: CC(C)(C)Cn1c(N)nc2ccc(-c3[nH]c(C(C)(C)C)nc3-c3ccc(F)cc3)nc21 [ralimetinib]
Procedure, shortened: as §1

[2] = compound: CC(C)(O)CC(=O)NCCn1ccc2ncnc(Nc3ccc(Oc4cccc(C(F)(F)F)c4)c(Cl)c3)c21
Procedure, shortened: as §1

[3] = compound: CC(C)C1=C2N=C(C=C(N2N=C1)NCC3=CC=CC=C3)NCCCCCCN
Procedure, shortened: as §1

[4] = compound: CC(C)C[C@@H](C=O)NC(=O)[C@H](CC(C)C)NC(=O)[C@H](CC(C)C)NC(=O)OCc1ccccc1
Procedure, shortened: as §1

pinometostat = compound: CC(C)N(C[C@H]1O[C@@H](n2cnc3c(N)ncnc32)[C@H](O)[C@@H]1O)[C@H]1C[C@@H](CCc2nc3cc(C(C)(C)C)ccc3[nH]2)C1 [pinometostat]
Procedure, shortened: as §1

[5] = compound: CC1=C(C(CC(=O)N1)C2=CC=C(C=C2)C(F)(F)F)C(=O)NC3=C(C=C4C(=C3)C=NN4)F
Procedure, shortened: as §1

[6] = compound: CC1=C(C2=C(C=C1)C(=O)C3=CC=CC=C3N2CCCN)C
Procedure, shortened: as §1

Measured: log2 fold change

MKNK1 (UniProt Q9BUB5)
Sequence of UniProt Q9BUB5 (Q9BUB5 whole entry, looked up): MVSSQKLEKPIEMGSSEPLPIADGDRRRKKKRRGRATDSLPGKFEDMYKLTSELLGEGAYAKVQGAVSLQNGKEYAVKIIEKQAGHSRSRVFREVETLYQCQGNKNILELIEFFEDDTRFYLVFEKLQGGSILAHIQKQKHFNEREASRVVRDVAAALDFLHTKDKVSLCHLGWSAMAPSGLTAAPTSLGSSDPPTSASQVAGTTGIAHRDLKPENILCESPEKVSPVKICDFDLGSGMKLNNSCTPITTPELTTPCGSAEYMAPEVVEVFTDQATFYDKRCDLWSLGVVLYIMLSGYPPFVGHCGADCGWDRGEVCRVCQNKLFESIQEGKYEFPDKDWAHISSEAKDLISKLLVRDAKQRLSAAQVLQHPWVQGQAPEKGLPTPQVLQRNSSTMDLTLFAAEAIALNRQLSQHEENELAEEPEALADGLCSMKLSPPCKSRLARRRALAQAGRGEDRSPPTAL
inactive: IRAK-1-4 Inhibitor I -0.078 | ibrutinib -0.034 | [1] 0.059 | ralimetinib 0.117 | [2] -0.032 | [3] -0.065 | [4] 0.168 | pinometostat -0.019 | [5] -0.018 | [6] 0.057

NUP107 (UniProt P57740)
inactive: IRAK-1-4 Inhibitor I -0.054 | ibrutinib -0.152 | [1] -0.035 | ralimetinib 0.035 | [2] 0.023 | [3] -0.005 | [4] 0.089 | pinometostat 0.165 | [5] 0.062 | [6] -0.052

NDUFA7 (UniProt O95182)
inactive: IRAK-1-4 Inhibitor I 0.169 | ibrutinib 0.024 | [1] -0.014 | ralimetinib -0.017 | [2] -0.192 | [3] -0.063 | [4] 0.158 | pinometostat 0.074 | [5] 0.038 | [6] 0.033

NIBAN1 (UniProt Q9BZQ8)
active: [3] -0.277
inactive: IRAK-1-4 Inhibitor I -0.125 | ibrutinib 0 | [1] -0.163 | ralimetinib 0.084 | [2] -0.07 | [4] 0.037 | pinometostat 0.068 | [5] -0.002 | [6] 0.02

MT-ND4 (UniProt P03905)
inactive: IRAK-1-4 Inhibitor I -0.005 | ibrutinib -0.092 | [1] -0.236 | ralimetinib -0.06 | [2] -0.094 | [3] -0.124 | [4] -0.054 | pinometostat -0.135 | [5] -0.065 | [6] 0.056

NME7 (UniProt Q9Y5B8)
inactive: IRAK-1-4 Inhibitor I 0.056 | ibrutinib -0.054 | [1] -0.038 | ralimetinib 0.095 | [2] -0.116 | [3] -0.066 | [4] 0.059 | pinometostat 0.065 | [6] -0.086

MORC2 (UniProt Q9Y6X9)
inactive: IRAK-1-4 Inhibitor I -0.292 | ibrutinib 0.042 | [1] -0.201 | [2] -0.074 | [3] -0.084 | pinometostat 0.038

NPM3 (UniProt O75607)
Sequence of UniProt O75607 (O75607 whole entry, looked up): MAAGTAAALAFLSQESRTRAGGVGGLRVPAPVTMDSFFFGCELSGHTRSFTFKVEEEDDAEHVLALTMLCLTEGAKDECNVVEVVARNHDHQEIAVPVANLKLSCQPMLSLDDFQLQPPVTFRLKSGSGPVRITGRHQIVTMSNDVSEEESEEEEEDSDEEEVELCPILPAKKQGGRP
inactive: IRAK-1-4 Inhibitor I -0.057 | ibrutinib -0.016 | [1] -0.004 | ralimetinib 0.045 | [3] 0.078 | [4] 0.053 | pinometostat 0.052 | [5] 0.088
active: [6] -0.521

NUDCD2 (UniProt Q8WVJ2)
inactive: IRAK-1-4 Inhibitor I -0.032 | ibrutinib -0.035 | [1] -0.027 | ralimetinib 0.033 | [2] -0.045 | [3] -0.248 | [4] -0.012 | pinometostat 0.066 | [5] -0.023 | [6] -0.064

MORF4L2 (UniProt Q15014)
inactive: IRAK-1-4 Inhibitor I -0.116 | ibrutinib 0.04 | [1] 0.047 | ralimetinib -0.01 | [2] 0.039 | [3] 0.052 | [4] 0.271 | pinometostat 0.092 | [5] 0.028 | [6] 0.005

OSBPL8 (UniProt Q9BZF1)
Sequence of UniProt Q9BZF1 (Q9BZF1 whole entry, looked up): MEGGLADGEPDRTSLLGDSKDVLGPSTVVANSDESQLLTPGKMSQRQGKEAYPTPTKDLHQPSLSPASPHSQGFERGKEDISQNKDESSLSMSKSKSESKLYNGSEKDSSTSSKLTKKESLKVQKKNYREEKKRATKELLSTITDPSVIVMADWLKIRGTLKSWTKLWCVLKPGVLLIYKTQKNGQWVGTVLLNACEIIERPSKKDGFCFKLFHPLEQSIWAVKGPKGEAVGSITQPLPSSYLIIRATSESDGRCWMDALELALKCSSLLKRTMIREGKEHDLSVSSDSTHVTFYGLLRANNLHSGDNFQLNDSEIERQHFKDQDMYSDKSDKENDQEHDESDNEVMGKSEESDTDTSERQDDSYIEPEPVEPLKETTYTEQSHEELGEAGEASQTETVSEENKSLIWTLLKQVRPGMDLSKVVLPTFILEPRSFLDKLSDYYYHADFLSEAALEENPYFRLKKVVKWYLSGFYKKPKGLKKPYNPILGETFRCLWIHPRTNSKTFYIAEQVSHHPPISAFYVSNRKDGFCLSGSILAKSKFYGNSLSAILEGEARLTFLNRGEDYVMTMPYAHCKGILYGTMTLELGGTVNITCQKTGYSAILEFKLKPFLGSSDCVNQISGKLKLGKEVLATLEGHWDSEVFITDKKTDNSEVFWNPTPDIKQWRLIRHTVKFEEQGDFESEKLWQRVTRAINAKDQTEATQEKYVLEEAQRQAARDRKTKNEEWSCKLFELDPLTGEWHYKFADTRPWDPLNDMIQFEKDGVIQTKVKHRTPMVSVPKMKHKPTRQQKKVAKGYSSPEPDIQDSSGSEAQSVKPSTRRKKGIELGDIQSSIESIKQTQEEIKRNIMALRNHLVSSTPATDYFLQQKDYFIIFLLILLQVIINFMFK
inactive: IRAK-1-4 Inhibitor I -0.148 | ibrutinib -0.042 | [1] -0.204 | ralimetinib 0.199 | [2] -0.019 | [3] -0.378 | [4] 0.046 | pinometostat 0.201 | [5] -0.076 | [6] 0.045

MRPS26 (UniProt Q9BYN8)
inactive: IRAK-1-4 Inhibitor I -0.09 | ibrutinib 0.008 | [1] 0.007 | ralimetinib -0.049 | [2] -0.143 | [3] 0.03 | [4] 0.137 | pinometostat 0.037 | [6] -0.133

NUP98 (UniProt P52948)
Sequence of UniProt P52948 (P52948 whole entry, looked up): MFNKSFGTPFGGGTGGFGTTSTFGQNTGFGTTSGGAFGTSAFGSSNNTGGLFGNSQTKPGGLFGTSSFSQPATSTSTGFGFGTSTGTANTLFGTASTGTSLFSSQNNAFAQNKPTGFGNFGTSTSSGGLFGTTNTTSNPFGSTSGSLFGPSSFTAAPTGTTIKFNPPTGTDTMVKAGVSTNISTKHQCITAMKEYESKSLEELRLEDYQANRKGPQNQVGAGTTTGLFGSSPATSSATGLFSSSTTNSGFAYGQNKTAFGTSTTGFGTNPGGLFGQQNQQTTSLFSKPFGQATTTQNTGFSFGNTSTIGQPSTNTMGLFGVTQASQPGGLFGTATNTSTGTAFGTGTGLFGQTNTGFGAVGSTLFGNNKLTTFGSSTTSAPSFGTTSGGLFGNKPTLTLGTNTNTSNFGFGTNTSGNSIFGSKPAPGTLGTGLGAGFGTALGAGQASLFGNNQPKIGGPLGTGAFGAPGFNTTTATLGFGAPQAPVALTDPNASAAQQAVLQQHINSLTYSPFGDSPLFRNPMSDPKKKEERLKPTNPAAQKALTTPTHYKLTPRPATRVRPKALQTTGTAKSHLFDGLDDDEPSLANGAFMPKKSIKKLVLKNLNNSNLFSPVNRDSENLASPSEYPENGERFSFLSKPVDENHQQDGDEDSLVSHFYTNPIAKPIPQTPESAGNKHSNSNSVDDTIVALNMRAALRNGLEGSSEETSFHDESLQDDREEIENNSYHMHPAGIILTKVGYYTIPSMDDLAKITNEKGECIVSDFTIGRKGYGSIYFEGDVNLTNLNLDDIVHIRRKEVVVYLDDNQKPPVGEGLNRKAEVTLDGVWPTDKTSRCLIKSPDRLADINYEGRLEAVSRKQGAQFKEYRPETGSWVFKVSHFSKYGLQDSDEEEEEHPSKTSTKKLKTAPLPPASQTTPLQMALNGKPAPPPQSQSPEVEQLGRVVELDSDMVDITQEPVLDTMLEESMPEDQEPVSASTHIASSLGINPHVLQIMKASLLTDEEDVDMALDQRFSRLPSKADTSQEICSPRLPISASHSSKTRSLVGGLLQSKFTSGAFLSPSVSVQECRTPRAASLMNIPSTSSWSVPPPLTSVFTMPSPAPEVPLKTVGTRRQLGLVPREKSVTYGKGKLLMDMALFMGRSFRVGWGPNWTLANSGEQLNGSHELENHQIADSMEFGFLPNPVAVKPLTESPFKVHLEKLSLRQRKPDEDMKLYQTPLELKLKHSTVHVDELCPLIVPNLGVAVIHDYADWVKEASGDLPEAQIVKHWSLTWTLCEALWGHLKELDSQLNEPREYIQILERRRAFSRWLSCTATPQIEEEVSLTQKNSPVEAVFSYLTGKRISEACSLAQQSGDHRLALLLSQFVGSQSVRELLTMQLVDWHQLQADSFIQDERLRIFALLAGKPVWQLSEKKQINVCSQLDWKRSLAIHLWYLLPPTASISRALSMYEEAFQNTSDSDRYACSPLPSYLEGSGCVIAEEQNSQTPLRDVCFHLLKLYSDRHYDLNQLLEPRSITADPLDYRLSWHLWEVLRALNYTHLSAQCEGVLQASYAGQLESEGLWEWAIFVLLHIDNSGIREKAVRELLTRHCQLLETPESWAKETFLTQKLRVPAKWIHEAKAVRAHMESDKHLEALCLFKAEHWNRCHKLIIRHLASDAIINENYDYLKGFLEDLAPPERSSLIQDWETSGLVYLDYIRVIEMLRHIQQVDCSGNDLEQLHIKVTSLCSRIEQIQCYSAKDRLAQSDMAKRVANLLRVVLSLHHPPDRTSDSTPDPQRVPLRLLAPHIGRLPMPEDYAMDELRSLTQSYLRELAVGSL
inactive: IRAK-1-4 Inhibitor I -0.021 | ibrutinib -0.048 | [1] -0.146 | ralimetinib 0.04 | [2] 0 | [3] -0.071 | [4] 0.041 | pinometostat 0.03 | [5] -0.019 | [6] 0.013

OGFOD2 (UniProt Q6N063)
Sequence of UniProt Q6N063 (Q6N063 whole entry, looked up): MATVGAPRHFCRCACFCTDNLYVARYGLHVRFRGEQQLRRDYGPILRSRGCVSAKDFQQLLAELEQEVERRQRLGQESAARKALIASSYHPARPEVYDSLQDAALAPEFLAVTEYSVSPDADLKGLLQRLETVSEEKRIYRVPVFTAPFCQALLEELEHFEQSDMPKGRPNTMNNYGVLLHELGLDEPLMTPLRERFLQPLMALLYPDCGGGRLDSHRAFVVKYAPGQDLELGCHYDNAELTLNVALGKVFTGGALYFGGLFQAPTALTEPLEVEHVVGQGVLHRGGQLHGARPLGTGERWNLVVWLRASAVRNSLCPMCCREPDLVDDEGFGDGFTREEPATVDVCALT
inactive: IRAK-1-4 Inhibitor I 0.016 | ibrutinib -0.023 | [1] -0.102 | ralimetinib 0.011 | [2] -0.031 | [3] -0.079 | [4] 0.002 | pinometostat 0.025 | [5] -0.001 | [6] -0.073

NCAPD2 (UniProt Q15021)
inactive: IRAK-1-4 Inhibitor I -0.101 | ibrutinib -0.067 | [1] 0.097 | ralimetinib 0.048 | [2] -0.151 | [3] -0.208 | [4] 0.054 | pinometostat 0.039 | [5] -0.012 | [6] -0.036

NUDT1 (UniProt P36639)
inactive: IRAK-1-4 Inhibitor I 0.025 | [2] -0.263 | [4] -0.082 | pinometostat -0.017 | [5] -0.069 | [6] 0.074
active: ibrutinib 0.943 | [1] 0.816 | ralimetinib 1.69 | [3] 0.946

MRPL46 (UniProt Q9H2W6)
inactive: IRAK-1-4 Inhibitor I -0.069 | ibrutinib -0.012 | [1] 0.077 | ralimetinib 0.029 | [2] -0.008 | [3] -0.073 | [4] 0.064 | pinometostat 0.03 | [5] -0.004 | [6] -0.026

NAP1L1 (UniProt P55209)
Sequence of UniProt P55209 (P55209 whole entry, looked up): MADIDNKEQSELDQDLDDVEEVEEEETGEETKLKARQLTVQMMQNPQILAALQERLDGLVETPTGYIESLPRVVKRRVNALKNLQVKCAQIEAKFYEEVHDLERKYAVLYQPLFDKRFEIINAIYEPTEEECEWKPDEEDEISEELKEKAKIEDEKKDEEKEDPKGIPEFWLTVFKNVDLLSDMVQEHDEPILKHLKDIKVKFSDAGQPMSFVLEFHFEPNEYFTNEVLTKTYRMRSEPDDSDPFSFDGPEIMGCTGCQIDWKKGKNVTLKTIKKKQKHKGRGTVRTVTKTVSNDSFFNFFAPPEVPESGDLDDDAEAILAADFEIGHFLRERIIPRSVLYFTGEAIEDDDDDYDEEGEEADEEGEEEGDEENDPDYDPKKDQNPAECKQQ
inactive: IRAK-1-4 Inhibitor I 0.04 | ibrutinib -0.041 | [1] -0.012 | ralimetinib -0.003 | [2] 0.021 | [3] 0.017 | [4] 0.021 | pinometostat -0.029 | [5] 0.105 | [6] 0.004

NOL7 (UniProt Q9UMY1)
Sequence of UniProt Q9UMY1 (Q9UMY1 whole entry, looked up): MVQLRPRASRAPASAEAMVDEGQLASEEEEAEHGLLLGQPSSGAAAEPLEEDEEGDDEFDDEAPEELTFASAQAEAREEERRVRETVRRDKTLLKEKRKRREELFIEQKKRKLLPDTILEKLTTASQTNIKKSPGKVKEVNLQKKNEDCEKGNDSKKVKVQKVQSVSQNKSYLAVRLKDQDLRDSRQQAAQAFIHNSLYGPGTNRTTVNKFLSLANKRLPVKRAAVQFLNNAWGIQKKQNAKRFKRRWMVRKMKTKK
inactive: IRAK-1-4 Inhibitor I -0.139 | ibrutinib 0.036 | [1] 0.158 | ralimetinib 0.041 | [2] 0.043 | [3] 0.016 | [4] 0.141 | pinometostat 0.242 | [5] 0.059 | [6] -0.485

OVCA2 (UniProt Q8WZ82)
inactive: IRAK-1-4 Inhibitor I -0.087 | ibrutinib 0.023 | [1] -0.019 | ralimetinib -0.1 | [4] 0.095 | pinometostat 0.021 | [5] 0.044

PAK1 isoform 2 (UniProt Q13153)
inactive: IRAK-1-4 Inhibitor I 0.018 | ibrutinib 0.048 | [1] 0.158 | ralimetinib -0.066 | [2] -0.025 | [3] 0 | [4] -0.046 | pinometostat -0.038 | [5] 0.192 | [6] 0.051

NUMB (UniProt P49757)
inactive: IRAK-1-4 Inhibitor I 0.008 | ibrutinib -0.05 | ralimetinib 0.049 | [2] -0.062 | [3] -0.086 | [4] 0.053 | pinometostat 0.061 | [5] 0.047 | [6] 0.079
active: [1] -0.318

ORC5 (UniProt O43913)
Sequence of UniProt O43913 (O43913 whole entry, looked up): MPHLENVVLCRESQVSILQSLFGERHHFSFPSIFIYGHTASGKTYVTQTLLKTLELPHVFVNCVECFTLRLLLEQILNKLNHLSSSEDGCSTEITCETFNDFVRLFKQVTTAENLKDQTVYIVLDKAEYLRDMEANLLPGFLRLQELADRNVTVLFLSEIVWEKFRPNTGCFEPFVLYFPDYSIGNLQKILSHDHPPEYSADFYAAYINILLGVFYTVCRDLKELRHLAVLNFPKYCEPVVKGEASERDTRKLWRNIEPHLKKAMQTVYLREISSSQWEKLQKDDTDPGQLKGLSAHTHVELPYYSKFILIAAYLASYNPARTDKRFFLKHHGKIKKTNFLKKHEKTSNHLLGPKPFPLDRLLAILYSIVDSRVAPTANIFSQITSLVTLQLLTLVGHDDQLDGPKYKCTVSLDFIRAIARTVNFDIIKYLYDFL
inactive: IRAK-1-4 Inhibitor I 0.024 | ibrutinib -0.014 | [1] -0.306 | ralimetinib 0.015 | [3] -0.134 | [4] 0.005 | pinometostat 0.128 | [5] -0.005 | [6] 0.08

MT-ATP6 (UniProt P00846)
inactive: IRAK-1-4 Inhibitor I 0 | ibrutinib -0.68 | [1] -0.178 | ralimetinib -0.178 | [2] -0.033 | [3] -0.06 | [4] -0.165 | pinometostat -0.162 | [5] -0.218 | [6] -0.072

NNT (UniProt Q13423)
inactive: IRAK-1-4 Inhibitor I 0.013 | ibrutinib -0.018 | [1] -0.016 | ralimetinib -0.099 | [2] -0.056 | [3] 0.016 | [4] -0.053 | pinometostat -0.029 | [5] -0.022 | [6] 0.037

MRPS2 (UniProt Q9Y399)
inactive: IRAK-1-4 Inhibitor I -0.043 | ibrutinib 0.109 | [1] -0.011 | ralimetinib -0.02 | [2] -0.035 | [3] -0.03 | [4] 0.08 | pinometostat 0.002 | [5] 0.002 | [6] -0.079

NDUFB1 (UniProt O75438)
inactive: IRAK-1-4 Inhibitor I 0.034 | ibrutinib 0.024 | [1] 0.06 | [2] -0.043 | [3] -0.052 | pinometostat 0.065 | [5] 0.059 | [6] 0.158

NUDT16 (UniProt Q96DE0)
Sequence of UniProt Q96DE0 (Q96DE0 whole entry, looked up): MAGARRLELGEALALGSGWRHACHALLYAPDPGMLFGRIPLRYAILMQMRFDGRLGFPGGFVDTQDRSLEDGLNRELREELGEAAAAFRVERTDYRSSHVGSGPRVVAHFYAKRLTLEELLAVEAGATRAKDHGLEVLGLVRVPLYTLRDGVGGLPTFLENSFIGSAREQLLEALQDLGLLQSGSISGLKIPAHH
inactive: IRAK-1-4 Inhibitor I 0.049 | ibrutinib 0.03 | [1] 0.022 | ralimetinib -0.039 | [2] 0.005 | [3] 0.066 | [4] -0.001 | pinometostat -0.001 | [5] 0.017 | [6] 0.004

MMADHC (UniProt Q9H3L0)
inactive: IRAK-1-4 Inhibitor I 0.014 | ibrutinib -0.056 | [1] -0.011 | ralimetinib 0.073 | [3] 0.039 | [4] 0.076 | pinometostat 0.182 | [5] -0.118 | [6] -0.137

NELFCD (UniProt Q8IXH7)
inactive: IRAK-1-4 Inhibitor I -0.038 | ibrutinib -0.18 | [1] -0.04 | [2] -0.394 | [3] 0.101 | pinometostat 0.017 | [5] -0.036

NOP53 (UniProt Q9NZM5)
active: [6] -1.19
inactive: IRAK-1-4 Inhibitor I -0.209 | ibrutinib 0.018 | [1] 0.303 | ralimetinib 0.212 | [2] 0.411 | [3] 0.233 | [4] 0.089 | pinometostat 0.321 | [5] -0.016
